According to PubChem BioAssay AID1159580 (chemical genetic matrix, 2015):
“And” between values parts separate entries of the source, which are not always exact repeats. Equal values may be shown once. Among all 5,500 compounds or so, about 2,000 (36%) were called active. Inconclusive results (about 18%) are left out. No stated cut-off is given here; in the data, active means normalized growth mostly below about 0.91 (no sharp cut-off); inconclusive means no clear call, values can overlap the other calls; inactive means mostly above about 0.92. Some of the results follow.

Experiment: chemical genetic growth profiling, strain panel (AID 1159580);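 further: tested at 20 µM; growth read once vehicle control cultures reached saturation at 30 °C; 1 = growth at the plate median or of vehicle wells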
Conditions: S. cerevisiae deletion strains, growth OD
[1] = locus YHR030C, strain SLT2, stronger effect = lower value
[2] = locus YHR079C, strain IRE1, stronger effect = lower value
[3] = locus YJL095W, strain BCK1, stronger effect = lower value
[4] = locus YJR066W, strain TOR1, stronger effect = lower value
[5] = locus YLR113W, strain HOG1, stronger effect = lower value
[6] = locus YNL183C, strain NPR1, stronger effect = lower value
[7] = locus YOR231W, strain MKK1, stronger effect = lower value
[8] = locus YPL256C, strain CLN2, stronger effect = lower value

Measured: normalized growth

NCC[C@@H](O)C(=O)N[C@@H]1C[C@H](N)[C@@H](O[C@H]2O[C@H](CN)[C@@H](O)[C@H](O)[C@H]2O)[C@H](O)[C@H]1O[C@H]1O[C@H](CO)[C@@H](O)[C@H](N)C1O (some centres undefined)
inactive: locus YAL013W, strain DEP1, stronger effect = lower value 0.974 | locus YAL021C, strain ccr4, stronger effect = lower value 1.02 | locus YAL026C, strain drs2, stronger effect = lower value 1.02 | locus YAL030W, strain snc1, stronger effect = lower value 1.04 | locus YBL061C, strain skt5, stronger effect = lower value 1.03 | locus YBR009C, strain hhf1, stronger effect = lower value 1.03 | locus YBR021W, strain FUR4, stronger effect = lower value 0.96 | locus YBR023C, strain chs3, stronger effect = lower value 1.04 | locus YBR171W, strain sec66, stronger effect = lower value 1.04 | locus YBR229C, strain ROT2, stronger effect = lower value 0.999 | locus YBR231C, strain swc5, stronger effect = lower value 1.04 | locus YBR279W, strain paf1, stronger effect = lower value 1.03 | locus YCL011C, strain gbp2, stronger effect = lower value 1.03 | locus YCL016C, strain dcc1, stronger effect = lower value 1.04 | locus YCL029C, strain bik1, stronger effect = lower value 1.02 | locus YCL061C, strain MRC1, stronger effect = lower value 1.02 | locus YCL069W, strain vba3, stronger effect = lower value 1.04 | locus YCR088W, strain abp1, stronger effect = lower value 1.03 | locus YDL005C, strain med2, stronger effect = lower value 1.04 | locus YDL035C, strain GPR1, stronger effect = lower value 0.986 | locus YDL040C, strain nat1, stronger effect = lower value 1.04 | locus YDL074C, strain BRE1, stronger effect = lower value 0.983 | locus YDL101C, strain DUN1, stronger effect = lower value 0.999 | locus YDL185W, strain tfp1, stronger effect = lower value 1.02 | locus YDL192W, strain arf1, stronger effect = lower value 1.01 | locus YDR001C, strain nth1, stronger effect = lower value 1.02 | locus YDR069C, strain doa4, stronger effect = lower value 1.03 | locus YDR101C, strain arx1, stronger effect = lower value 0.998 | locus YDR137W, strain rgp1, stronger effect = lower value 1.04 | locus YDR159W, strain sac3, stronger effect = lower value 1.05 | locus YDR162C, strain NBP2, stronger effect = lower value 1.01 | locus YDR195W, strain ref2 1.08 | locus YDR297W, strain sur2, stronger effect = lower value 1.03 | locus YDR318W, strain mcm21, stronger effect = lower value 1.01 | locus YDR334W, strain swr1, stronger effect = lower value 1.01 | locus YDR335W, strain msn5, stronger effect = lower value 1.04 | locus YDR388W, stronger effect = lower value 1.01 | locus YDR392W, strain spt3, stronger effect = lower value 1.06 | locus YDR502C, strain sam2, stronger effect = lower value 1.01 | locus YEL003W, strain gim4, stronger effect = lower value 1.03 | locus YEL037C, strain rad23, stronger effect = lower value 1.03 | locus YEL061C, strain CIN8 (second series), stronger effect = lower value 1.04 | locus YEL061C, strain CIN8, stronger effect = lower value 1 | locus YER015W, strain faa2, stronger effect = lower value 1.03 | locus YER016W, strain bim1, stronger effect = lower value 1 | locus YER110C, stronger effect = lower value 1.03 | locus YER111C, strain swi4, stronger effect = lower value 1.03 | locus YER155C, strain BEM2 (second series), stronger effect = lower value 1.02 | locus YER155C, strain BEM2, stronger effect = lower value 1.01 | locus YER167W, strain BCK2, stronger effect = lower value 0.986 | locus YFR010W, strain ubp6, stronger effect = lower value 1.05 | locus YGL078C, strain dbp3, stronger effect = lower value 1 | locus YGL086W, strain mad1, stronger effect = lower value 1 | locus YGL167C, strain pmr1, stronger effect = lower value 1.03 | locus YGL173C, strain kem1, stronger effect = lower value 1.04 | locus YGL227W, strain vid30, stronger effect = lower value 1.05 | locus YGL240W, strain doc1, stronger effect = lower value 1.01 | locus YGL248W, strain PDE1, stronger effect = lower value 0.999 | locus YGL253W, strain hxk2, stronger effect = lower value 1.02 | locus YGR078C, strain PAC10, stronger effect = lower value 0.997 | locus YGR135W, strain pre9, stronger effect = lower value 0.988 | locus YGR252W, strain gcn5, stronger effect = lower value 0.944 | locus YHR013C, strain ard1, stronger effect = lower value 1.04 | locus YHR027C, strain rpn1, stronger effect = lower value 1.03 | [1] 1.01 and 1.02 | locus YHR079C, strain IRE1 (second series), stronger effect = lower value 1.02 | [2] 1.03 | locus YHR094C, strain hxt1, stronger effect = lower value 1.03 | locus YHR129C, strain ARP1, stronger effect = lower value 1.01 | locus YHR142W, strain chs7, stronger effect = lower value 1.06 | locus YHR200W, strain rpn10, stronger effect = lower value 1.02 | locus YIL066C, strain RNR3, stronger effect = lower value 1 | locus YIL073C, strain SPO22, stronger effect = lower value 1.19 | locus YIL125W, strain kgd1, stronger effect = lower value 1.01 | locus YIR030C, strain dcg1, stronger effect = lower value 1.03 | locus YJL092W, strain hpr5, stronger effect = lower value 1.03 | locus YJL095W, strain BCK1 (second series), stronger effect = lower value 1 | [3] 0.999 and 1.02 | locus YJL115W, strain asf1, stronger effect = lower value 1.04 | locus YJL129C, strain trk1, stronger effect = lower value 1.07 | locus YJL134W, strain LCB3, stronger effect = lower value 1.01 | locus YJL154C, strain vps35, stronger effect = lower value 1.03 | locus YJL164C, strain tpk1, stronger effect = lower value 1.01 | locus YJL166W, strain qcr8, stronger effect = lower value 1.03 | locus YJL168C, strain set2, stronger effect = lower value 1.01 | locus YJL187C, strain SWE1 (second series), stronger effect = lower value 0.999 | locus YJL187C, strain SWE1, stronger effect = lower value 1.03 | locus YJR043C, strain POL32, stronger effect = lower value 0.983 | [4] 0.975 | locus YJR075W, strain HOC1, stronger effect = lower value 0.995 | locus YKL009W, strain mrt4, stronger effect = lower value 1.02 | locus YKL068W, stronger effect = lower value 1.01 | locus YKL085W, strain MDH1 (second series), stronger effect = lower value 1.01 | locus YKL085W, strain MDH1, stronger effect = lower value 1.01 | locus YKL160W, strain elf1, stronger effect = lower value 1.01 | locus YKR001C, strain vps1, stronger effect = lower value 1.01 | locus YKR026C, strain gcn3, stronger effect = lower value 1.07 | locus YKR091W, strain srl3, stronger effect = lower value 1.01 | locus YLL001W, strain dnm1, stronger effect = lower value 1.02 | locus YLL026W, stronger effect = lower value 1.01 | locus YLL041C, strain sdh2, stronger effect = lower value 1.03 | locus YLR027C, strain aat2, stronger effect = lower value 1.02 | locus YLR039C, strain RIC1, stronger effect = lower value 1.04 | locus YLR058C, strain SHM2, stronger effect = lower value 1.01 | locus YLR102C, strain apc9, stronger effect = lower value 1.01 | [5] 1.03 | locus YLR221C, strain rsa3, stronger effect = lower value 1.01 | locus YLR258W, strain gsy2, stronger effect = lower value 1.02 | locus YLR262C, strain YPT6 (second series), stronger effect = lower value 1.03 | locus YLR262C, strain YPT6, stronger effect = lower value 1.04 | locus YLR268W, strain sec22, stronger effect = lower value 1.04 | locus YLR320W, strain mms22, stronger effect = lower value 1.03 | locus YLR330W, strain CHS5, stronger effect = lower value 1.01 | locus YLR342W, strain FKS1 (second series), stronger effect = lower value 0.966 | locus YLR342W, strain FKS1, stronger effect = lower value 1.03 | locus YLR357W, strain rsc2, stronger effect = lower value 1.09 | locus YLR370C, strain arc18, stronger effect = lower value 1.03 | locus YLR371W, strain rom2, stronger effect = lower value 1.01 | locus YLR384C, strain iki3, stronger effect = lower value 1.03 | locus YLR418C, strain cdc73, stronger effect = lower value 1.01 | locus YML016C, strain PPZ1, stronger effect = lower value 1.01 | locus YML032C, strain rad52, stronger effect = lower value 1.01 | locus YML120C, strain ndi1, stronger effect = lower value 1.02 | locus YML124C, strain tub3, stronger effect = lower value 1.01 | locus YMR058W, strain fet3, stronger effect = lower value 1.04 | locus YMR078C, strain ctf18, stronger effect = lower value 1.02 | locus YMR125W, strain sto1, stronger effect = lower value 1.06 | locus YMR129W, stronger effect = lower value 1.03 | locus YMR205C, strain PFK2, stronger effect = lower value 1.05 | locus YMR223W, strain ubp8, stronger effect = lower value 1.01 | locus YMR231W, strain pep5, stronger effect = lower value 1.03 | locus YMR263W, strain SAP30, stronger effect = lower value 1 | locus YMR307W, strain GAS1, stronger effect = lower value 0.921 | locus YNL067W, strain RPL9B, stronger effect = lower value 0.992 | locus YNL071W, strain lat1, stronger effect = lower value 1.02 | locus YNL153C, strain GIM3, stronger effect = lower value 0.996 | [6] 0.952 | locus YNL209W, strain ssb2, stronger effect = lower value 1.02 | locus YNL233W, strain BNI4, stronger effect = lower value 1.02 | locus YNL248C, strain rpa49, stronger effect = lower value 0.984 | locus YNL250W, strain rad50, stronger effect = lower value 1.01 | locus YNL271C, strain bni1, stronger effect = lower value 1.02 | locus YNL298W, strain CLA4, stronger effect = lower value 1.02 | locus YNL307C, strain MCK1, stronger effect = lower value 1.02 | locus YNL322C, strain KRE1 (second series), stronger effect = lower value 1.04 | locus YNL322C, strain KRE1, stronger effect = lower value 1.01 | locus YNR049C, strain mso1, stronger effect = lower value 1.03 | locus YNR052C, strain pop2, stronger effect = lower value 1.02 | locus YOL006C, strain TOP1, stronger effect = lower value 0.932 | locus YOL012C, strain htz1 0.906 | locus YOL147C, strain pex11, stronger effect = lower value 1.02 | locus YOR001W, strain rrp6, stronger effect = lower value 1.05 | locus YOR061W, strain CKA2, stronger effect = lower value 1.01 | locus YOR069W, strain VPS5, stronger effect = lower value 1.01 | locus YOR070C, strain gyp1, stronger effect = lower value 1.03 | locus YOR080W, strain dia2, stronger effect = lower value 1.05 | locus YOR083W, strain WHI5, stronger effect = lower value 1.02 | locus YOR106W, strain vam3, stronger effect = lower value 1.04 | locus YOR136W, strain idh2, stronger effect = lower value 1.02 | locus YOR144C, strain elg1, stronger effect = lower value 1.02 | locus YOR184W, strain ser1, stronger effect = lower value 1.03 | [7] 1 | locus YOR265W, strain rbl2, stronger effect = lower value 1.04 | locus YOR270C, strain vph1, stronger effect = lower value 1.05 | locus YOR290C, strain snf2, stronger effect = lower value 1.04 | locus YOR316C, strain cot1, stronger effect = lower value 1.02 | locus YPL051W, strain arl3, stronger effect = lower value 1.02 | locus YPL078C, strain atp4, stronger effect = lower value 1.03 | locus YPL106C, strain sse1, stronger effect = lower value 1.07 | locus YPL240C, strain hsp82, stronger effect = lower value 1.02 | [8] 1.04 | locus YPR119W, strain clb2, stronger effect = lower value 1.01 | locus YPR141C, strain kar3, stronger effect = lower value 1.01 | locus YPR163C, strain tif3, stronger effect = lower value 1.02 | locus YPR167C, strain met16, stronger effect = lower value 1.02 | strain wtn01, stronger effect = lower value 1.01

NC(=O)CC[C@H](N)C(=O)O
inactive: [1] 0.98 | [2] 0.977 | [3] 0.965 | [4] 0.941 | [5] 0.976 | [6] 0.954 | [7] 0.98 | [8] 0.972
